# Experimental data reported in PubChem BioAssay (EPA / NIEHS).
# Several values for one entry are separate records, joined by “and”; a condition that tells them apart may be missing. Identical values can stand only once. Activity calls are given as the source filed them. How the source made its calls: active means hit-call score of the fitted dose curve at least 0.9, where 1 is the maximum; inactive means score below 0.9.
# Read-out: Vascular cell adhesion molecule 1 (VCAM1), VCAM1 (gene 7412)
# Assay: BSK_MyoF_VCAM1: BioMAP Diversity Plus: MyoF Assay for Vascular cell adhesion molecule 1 (VCAM1) Biomarker Activity (AID 2284231)
# Details: primary human lung fibroblasts
# Experimental: BSK_MyoF is a cell-based, multiplexed-readout assay that uses lung fibroblasts, […], with measurements taken at 24 hours after chemical dosing in a microplate: 96-well plate.BSK_MyoF_VCAM1 is an assay component measured in the BSK_MyoF assay. It measures VCAM-1 antibody related to regulation of gene expression using ELISA technology.Data from the assay component BSK_MyoF_VCAM1 was analyzed at the endpoint, BSK_MyoF_VCAM1, in the positive analysis fitting direction relative to DMSO as the negative control and baseline of activity. Using a type of binding reporter, gain or loss-of-signal activity can be used to understand protein changes. To generalize the intended target to other relatable targets, this assay endpoint is annotated to the 'cell adhesion molecules' intended target family, where the subfamily is 'Immunoglobulin CAM'.
# The levels of cell surface (or secreted, indicated by the prefix "s") biomarker endpoints were measured by ELISA. Overt cytotoxicity to cells in confluent adherent cultures (all systems other than the BT system) was assessed by measuring total protein levels using sulforhodamine B (SRB) staining in parallel cultures at the time of biomarker measurements, indicated as SRB endpoints. For proliferation assays for adherent cell types, individual cell types are cultured at sub-confluence and relative cell numbers quantified by SRB staining at time points optimized for each system (48 h: 3C and CASM3C systems; 72 h: BT and HDF3CGF systems; 96 h: SAg system). SRB was performed by staining cells with 0.1% SRB after fixation with 10% TCA and reading wells at 560 nm.Viability and proliferation of PBMC (T cells) was quantified by Alamar Blue reduction for the SAg and BT systems. For PBMC viability (referred to as PBMC Cytotoxicity within the assay endpoint names), cells were plated (75,000/well in a 96-well plate) and then chemical samples added for 1 h before addition of activators, SEB and TSST-1 (20 ng/mL final concentration each). Cells were incubated for 90 h. Then, Alamar Blue (20 uL/well) (Invitrogen, Cat DAL1100) was added for 6 h, and the plates were read with a fluorescence microplate reader at 546/580 nm (excitation/emission). For PBMC proliferation, cells were plated and activated as above but incubated for only 16 h prior to addition of Alamar Blue. Plates were read after 6 h.
Compound,AC50,outcome
COc1ccc(C(=O)/C(Br)=C\C(=O)O)cc1,25.5 µM (active) and 10.5 µM (active),
C=CC(=O)OCCCCCCCC(C)C,,inactive
Cc1c(O)cccc1O,,inactive
CCCCCCCCCCCC(C)=O,,inactive
CCNc1nc(NC(C)(C)C)nc(OC)n1,,inactive
Nc1cccc(N)n1,,inactive
CCc1cccc(C)c1N(C(=O)CS(=O)(=O)O)C(C)COC (stereo not given),,inactive
Oc1c(Cl)cc(Cl)c(Cl)c1Cl,11.6 µM (active),
CCCCCCCCC(CO)CCCCCC (stereo not given),,inactive
CC(Cl)COP(=O)(OCC(C)Cl)OCC(C)Cl (stereo not given),,inactive
C[N+](C)(C)CCCNS(=O)(=O)C(F)(F)C(F)(F)C(F)(F)C(F)(F)C(F)(F)C(F)(F)C(F)(F)C(F)(F)F,44.5 µM (active) and 57 µM (active),
CC/C=C\CCOC(=O)c1ccccc1O,34.2 µM (active),
C=CC(=O)NC(C)(C)C,,inactive
O=C1CCCCCCCCCCC1,,inactive
O=C(Cl)c1c(Cl)c(Cl)c(C(=O)Cl)c(Cl)c1Cl,,inactive
Oc1ccc(/C=C/c2cc(O)cc(O)c2)cc1,,inactive
CCC1(C)C(=O)N(Cl)C(=O)N1Cl (stereo not given),,inactive
C=CC(=O)OCC(C)OCC(C)OCC(C)OC(=O)C=C (stereo not given),30.1 µM (active),
CCN1CN(CC)CN(CC)C1,,inactive
O=C(Oc1ccccc1)c1ccccc1C(=O)Oc1ccccc1,20 µM (active),

Compound,AC50,outcome
CC(C)c1cccc(C(C)C)c1N,,inactive
CC(c1cc(C(C)(C)C)cc(C(C)(C)C)c1O)c1cc(C(C)(C)C)cc(C(C)(C)C)c1O,,inactive
c1ccc2sc(SSN3CCOCC3)nc2c1,30.4 µM (active),
C=C(C)C(=O)OCCCCCCCCCCCC,,inactive
CCCCCC1=CCCC1=O,,inactive
CCCCCCCO,,inactive
C=CC(=O)NCOCCCC,,inactive
O=C(O)C(F)(F)C(F)(F)C(F)(F)C(F)(F)C(=O)O,,inactive
CC1=CC=C(C(C)C)CC1,,inactive
Clc1cc(Cl)c(Cl)c(Cl)c1Cl,20 µM (active),
COC(OC)(C(=O)c1ccccc1)c1ccccc1,,inactive
CC(C)[N+](C)(CCOC(=O)C1c2ccccc2Oc2ccccc21)C(C)C,,inactive
O=C1CCCCCCCCCCCN1,,inactive
Fc1ccc(Br)cc1,,inactive
c1ccc2c(c1)[nH]c1ccccc12,,inactive
CCCCC1C(=O)N(c2ccccc2)N(c2ccccc2)C1=O,,inactive
C=CC(=O)OCCCCCCOC(=O)C=C,20 µM (active),
CCCCCCOC(=O)CCCCC(=O)OCCCCCC,,inactive
CC=C(C)C(C)=O,,inactive
COc1ccc(C(=O)c2ccccc2)c(O)c1,,inactive
